Assay results from the supplement of paper PMC13380429.

Tested on: Vero E6 infected with SARS-CoV-2
Test: inhibition of SARS-CoV-2 cytopathic effect; higher = more antiviral protection, active = above 15
Details: 48 h

Measured: inhibition of SARS-CoV-2 cytopathic effect

O=c1cc(N2CCOCC2)oc2c(-c3ccccc3)cccc12
inactive: 1 nM -0.31% | 8.33 nM 1.39% | 100 nM 0.59% | 833.33 nM -1.92% | 10000 nM -5.7%

NC[C@H]1O[C@H](O[C@H]2[C@H](O)[C@@H](O[C@H]3O[C@H](CO)[C@@H](O)[C@H](N)[C@H]3O)[C@H](N)C[C@@H]2N)[C@H](O)[C@@H](O)[C@@H]1O [kanamycin]
inactive: 1 nM 1.47% | 8.33 nM 2.23% | 100 nM 2.41% | 833.33 nM 3.53% | 10000 nM -0.06%

CS(=O)(=O)c1ccc(Oc2cc(F)cc(C#N)c2)c2c1[C@H](O)C(F)(F)C2
inactive: 1 nM 0.26% | 8.33 nM 2.61% | 100 nM 0.38% | 833.33 nM -1.3% | 10000 nM 0.01%

COC(=O)Nc1nc2cc([S+]([O-])c3ccccc3)ccc2[nH]1 (stereo not given) [oxfendazole]
inactive: 1 nM 3.62% | 8.33 nM 1.23% | 100 nM 6.94% | 833.33 nM 0.7% | 10000 nM -1.5%

O=C(CCCN1CCC(O)(c2ccc(Br)cc2)CC1)c1ccc(F)cc1 [bromperidol]
inactive: 1 nM 3.91% | 8.33 nM 3.53% | 100 nM 2.65% | 833.33 nM -0.17% | 10000 nM -3.61%

Cn1cc(-c2cnc3ccc4ccc(CS(=O)(=O)NCc5ccccn5)cc4c(=O)c3c2)cn1
inactive: 1 nM 1.02% | 8.33 nM 0.57% | 100 nM 1.94% | 833.33 nM 3.38% | 10000 nM 1.59%

O=C(Cc1ccc(-c2ccc(OCCN3CCOCC3)cc2)cn1)NCc1ccccc1
inactive: 1 nM -1.67% | 8.33 nM 0.24% | 100 nM -3.29% | 833.33 nM -1.51% | 10000 nM -1.44%

O=C(Cc1ccccc1)Nc1nc2ccc(Cl)cc2c2nc(-c3ccco3)nn12
inactive: 1 nM 3.65% | 8.33 nM 4.32% | 100 nM 3.84% | 833.33 nM 2.42% | 10000 nM 4.22%

CCN(CC)CCCC(C)Nc1ccnc2cc(Cl)ccc12 (stereo not given) [chloroquine]
inactive: 1 nM -1.07% | 8.33 nM -2.02% | 100 nM 0.51% | 833.33 nM -0.4% | 10000 nM -1.51%

CC(=O)O[C@@H]1C[C@H]2C(C)(C)C(=O)C=C[C@]2(C)[C@H]2CC[C@@]3(C)[C@H](c4ccoc4)OC(=O)[C@H]4O[C@]43[C@@]21C [gedunin]
inactive: 1 nM -1.35% | 8.33 nM -1.68% | 100 nM -1.07% | 833.33 nM 6.09%
active: 10000 nM 19%

COc1cc2ncnc(Nc3cccc(Br)c3)c2cc1OC
inactive: 1 nM -2.89% | 8.33 nM -3.44% | 100 nM -2.56% | 833.33 nM -11.5%
active: 10000 nM 36.3%

COC(=O)C(Cc1ccc(OCCn2c(=O)sc3cc(C(=O)c4ccccc4)ccc32)cc1)C(=O)OC
inactive: 1 nM -0.38% | 8.33 nM 2.25% | 100 nM -1.78% | 833.33 nM -1.22% | 10000 nM 0.02%

O=c1c2ccccc2[se]n1-c1ccccc1 [Ebselen]
inactive: 1 nM 2.29% | 8.33 nM 0.73% | 100 nM 0.59% | 833.33 nM 1.45% | 10000 nM 1.28%

N=C(N)S/C=C\C(=O)O
inactive: 1 nM 1.98% | 8.33 nM 0.81% | 100 nM -2.6% | 833.33 nM -1.03% | 10000 nM -0.56%

O=C(NNC(=O)c1ccc(CNS(=O)(=O)c2ccc(F)c(Cl)c2)cc1)c1ccccc1
inactive: 1 nM -1.42% | 8.33 nM -1.3% | 100 nM 3.13% | 833.33 nM 0.57% | 10000 nM -0.76%

COc1cc(OC)c(/C=C2/C(=O)Nc3ccccc32)c(OC)c1
inactive: 1 nM 2.03% | 8.33 nM 1.86% | 100 nM 2.55% | 833.33 nM 1.29% | 10000 nM -1.88%

CCn1c(=O)n(C2=C(CO)CN(CC3CCCCCCC3)CC2)c2ccccc21 [trap-101]
inactive: 1 nM -2.39% | 8.33 nM 1.16% | 100 nM 1.23% | 833.33 nM 1.48% | 10000 nM -3.08%

COc1cc(-c2ccc(=O)[nH]n2)ccc1OC(F)F [zardaverine]
inactive: 1 nM 0.13% | 8.33 nM 1.54% | 100 nM 0.67% | 833.33 nM 0.7% | 10000 nM 2.13%

NS(=O)(=O)Nc1ncnc(OCCOc2ncc(Br)cn2)c1-c1ccc(Br)cc1
inactive: 1 nM -1.74% | 8.33 nM -0.97% | 100 nM -0.65% | 833.33 nM -3.11% | 10000 nM -3.32%

CO[C@@H]1[C@@H](O[C@@H]2O[C@H](C)[C@@H](O[C@H]3C[C@@](C)(O)[C@@H](OC(=O)CC(C)C)[C@H](C)O3)[C@H](N(C)C)[C@H]2O)[C@@H](CC=O)C[C@@H](C)[C@@H](O)/C=C/C=C/C[C@@H](C)OC(=O)C[C@H]1OC(C)=O [josamycin]
inactive: 1 nM 2.65% | 8.33 nM 0.07% | 100 nM -2.91% | 833.33 nM -1.73% | 10000 nM -7.02%

N[C@H](C(=O)O)c1ccc(O)c(C(=O)O)c1 [3-carboxy-4-hydroxyphenylglycine-(S)]
inactive: 1 nM -1.22% | 8.33 nM 0.105% | 100 nM -0.545% | 833.33 nM -1.18% | 10000 nM 0.39%

C#C[C@]1(O)CC[C@H]2[C@@H]3CCC4=CC(=NO)CC[C@@H]4[C@H]3CC[C@@]21CC (mixture of isomers) [norelgestromin]
inactive: 1 nM -0.39% | 8.33 nM -1.06% | 100 nM 1.68% | 833.33 nM 2.43% | 10000 nM 2.14%

CC(C)(C)c1ccc(-c2nc3c(N4CCN(Cc5ccc6nccnc6c5)CC4)cccc3[nH]2)cc1
inactive: 1 nM 1.45% | 8.33 nM 1.91% | 100 nM 1.44% | 833.33 nM -0.5% | 10000 nM 4.93%

CN(N=O)C(=O)N[C@@H](C=O)[C@@H](O)[C@H](O)[C@H](O)CO [streptozotocin]
inactive: 1 nM -2.28% | 8.33 nM -2.25% | 100 nM 2.59% | 833.33 nM 1% | 10000 nM 3.27%

Nc1ncnc2c1ncn2CCOCP(=O)(O)O [adefovir]
inactive: 1 nM 6.28% | 8.33 nM 4.07% | 100 nM 2.27% | 833.33 nM 0.75% | 10000 nM 2.85%

N=C(N)c1cc2ccc(OC(=O)c3cccs3)cc2s1
inactive: 1 nM 1.66% | 8.33 nM 1.86% | 100 nM 2.63% | 833.33 nM -1.57% | 10000 nM 4.87%

COCCNC(=O)COc1ccc(OCCNC[C@H](O)COc2ccccc2)cc1
inactive: 1 nM 0.49% | 8.33 nM 1.84% | 100 nM -1.53% | 833.33 nM -1.02% | 10000 nM -6.62%

CN(C)CCCn1cc(C2=C(c3c[nH]c4ccccc34)C(=O)NC2=O)c2ccccc21
inactive: 1 nM 2.56% | 8.33 nM 1.35% | 100 nM 1.36% | 833.33 nM 0.57% | 10000 nM 13.2%

S=P(N1CC1)(N1CC1)N1CC1 [thiotepa]
inactive: 1 nM -0.94% | 8.33 nM 1.88% | 100 nM 0.45% | 833.33 nM -0.47% | 10000 nM 2.21%

CCN(CCCc1ccccc1)CCCc1ccccc1 [alverine]
inactive: 1 nM -0.33% | 8.33 nM 1.03% | 100 nM -0.23% | 833.33 nM -0.58% | 10000 nM -0.57%

O=C(c1cncc(Br)c1)N1CCC(N2CCCC2)CC1
inactive: 1 nM -1.15% | 8.33 nM -2.01% | 100 nM -1.71% | 833.33 nM -4.94% | 10000 nM 0.82%

Cc1oc(=O)oc1CN1CCN(c2cc3c(cc2F)c(=O)c(C(=O)O)c2n3C(C)S2)CC1 (stereo not given) [prulifloxacin]
inactive: 1 nM 0.31% | 8.33 nM -0.69% | 100 nM -3.24% | 833.33 nM -1.97% | 10000 nM -3.69%

NCCCC[C@H](N[C@@H](CCc1ccccc1)C(=O)O)C(=O)N1CCC[C@H]1C(=O)O [lisinopril]
inactive: 1 nM 0.42% | 8.33 nM 0.67% | 100 nM 0.78% | 833.33 nM 0.97% | 10000 nM 1.56%

C1CCC(C(CC2CCCCN2)C2CCCCC2)CC1 (stereo not given) [perhexiline]
active: 10000 nM 48.5%
inactive: 1 nM 0.59% | 8.33 nM 4.47% | 100 nM 2.39% | 833.33 nM 0.87%

NC1=N[C@@](c2cccc(-c3cncnc3)c2)(c2ccnc(C(F)F)c2)c2cccc(F)c21
inactive: 1 nM 0.77% | 8.33 nM -1.06% | 100 nM -1.46% | 833.33 nM -0.56% | 10000 nM -2.76%

COc1cc(N)c(Cl)cc1C(=O)NC1CCN(Cc2ccccc2)CC1 [clebopride]
inactive: 1 nM -1.61% | 8.33 nM -0.47% | 100 nM -0.47% | 833.33 nM 6.56% | 10000 nM 0.26%

CCN(CC)C(=O)/C(C#N)=C/c1cc(O)c(O)c([N+](=O)[O-])c1 [entacapone]
inactive: 1 nM -0.37% | 8.33 nM -1.7% | 100 nM -1.61% | 833.33 nM -2.41% | 10000 nM -0.4%

CN[C@H](C(=O)N[C@H](C(=O)N(C)[C@H](/C=C(\C)C(=O)O)C(C)C)C(C)(C)C)C(C)(C)c1ccccc1 [taltobulin]
inactive: 1 nM -0.53% | 8.33 nM -1.55% | 100 nM -0.97% | 833.33 nM -1.63% | 10000 nM -1.03%

C1CCC(/N=C(\NC23CC4CC(CC(C4)C2)C3)N2CCOCC2)CC1
inactive: 1 nM 7.27% | 8.33 nM 1.31% | 100 nM 1.69% | 833.33 nM 4.84% | 10000 nM -3.64%
